SMARCA2 act – activators of SMARCA2 function | MG213 cells, MMTV-luciferase reporter, dexamethasone, overnight | activation, % at 9.1 µM | actives 1% (n = 370,000) | AID 652017; in the data active means activation above about 7.8%
esBAF inh – blocks esBAF chromatin remodeling in mouse ES cells | actives 2% (n = 350,000) | AID 602393 | Bmi1-luciferase knock-in reporter, 24 h; 100% = twice the neutral-well signal | reporter increase, % at 12.5 µM; in the data active means activation above about 40%; inconclusive means no clear call, values can overlap the other calls;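 further: a rise in the Bmi1 reporter signal indicates esBAF inhibition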
MLL AF4-AF9 inh – inhibitors of human MLL-AF4/AF9 interaction; AlphaScreen, biotin-AF4 peptide binding to FLAG-AF9; actives 0.47% (n = 350,000); inhibition, % at 10 µM; AID 651704;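 active means every replicate reaching a set inhibition limit, whatever the replicate mean, cut at about 25% in these data; inconclusive means mean inhibition reaches that limit but some replicates miss it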
Target sequence (P42568 whole entry, looked up): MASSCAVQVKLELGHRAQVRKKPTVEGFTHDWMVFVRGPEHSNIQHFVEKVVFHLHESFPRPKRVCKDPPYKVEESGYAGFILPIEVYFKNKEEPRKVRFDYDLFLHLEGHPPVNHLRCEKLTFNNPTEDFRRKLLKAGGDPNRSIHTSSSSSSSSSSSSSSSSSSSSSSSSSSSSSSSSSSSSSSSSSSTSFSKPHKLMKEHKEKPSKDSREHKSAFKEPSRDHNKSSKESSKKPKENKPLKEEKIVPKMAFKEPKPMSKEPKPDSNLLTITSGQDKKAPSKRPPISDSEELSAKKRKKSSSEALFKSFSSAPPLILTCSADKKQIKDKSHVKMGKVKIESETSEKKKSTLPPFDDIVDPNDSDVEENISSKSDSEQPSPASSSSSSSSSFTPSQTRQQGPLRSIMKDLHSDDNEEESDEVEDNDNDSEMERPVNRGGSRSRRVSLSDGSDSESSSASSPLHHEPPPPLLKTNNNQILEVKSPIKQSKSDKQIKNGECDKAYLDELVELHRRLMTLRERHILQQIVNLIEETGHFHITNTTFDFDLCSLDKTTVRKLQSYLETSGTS
MITF act – MITF TRPM1 promoter activation in melanoma cells. SK-MEL-5 TRPM1-promoter luciferase, 24 h; % of positive control, neutral wells = 0. actives 0.75% (n = 300,000). AID 588334. activation, % at 12.5 µM;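 active means mean activation of at least 80% with every replicate also reaching 80%; inconclusive means mean reaches 80% but some replicate falls short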
FGF22 binding – FGF22 (human) thermal shift binding; activity (Tm shift, normalised), % at 9.99 µM; recombinant FGF22 thermal shift, SYPRO orange fluorescence; percent of sucrose octasulfate shift, DMSO zero; AID 651658; Q9HCT0; actives 1.5% (n = 340,000);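 active means mean Tm shift, scaled 0 neutral to 100 positive control, at about 1.3% or above, every replicate too, limit read from the data; inconclusive means no clear call, values can overlap the other calls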
Target sequence (Q9HCT0 whole entry, looked up): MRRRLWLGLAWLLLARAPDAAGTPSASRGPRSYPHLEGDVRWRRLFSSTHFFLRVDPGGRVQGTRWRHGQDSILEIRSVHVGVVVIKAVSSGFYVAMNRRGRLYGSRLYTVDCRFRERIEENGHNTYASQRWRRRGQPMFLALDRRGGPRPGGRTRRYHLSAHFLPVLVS
Wnt act – activators of Wnt/beta-catenin signaling; Wnt/beta-catenin reporter cell assay, activator, plate reader; activation, % at 9.35 µM; actives 1.2% (n = 300,000); AID 743398; in the data active means activation above about 30%, passing the limit was not always enough; inconclusive means no clear call, values can overlap the other calls
Large screens that a line does not name were inactive. An excerpt weighted towards active compounds, which were near 4.3% of everything screened.

COCC(=O)Nc1ccc2c(c1)C(=O)N(C)[C@H]1CC[C@@H](CC(=O)N3CCc4ccccc4C3)O[C@H]1CO2	none (no result: SMARCA2 act, MITF act, Wnt act)
O=C1C2C3C=CC(C3)C2S(=O)(=O)C2C3C=CC(C3)C12 (stereo unspecified)	FGF22 binding 43 (no result: MITF act)
CCOC(=O)N1CCN(C(=O)c2cccc(S(=O)(=O)Nc3ccc(OC)cc3)c2)CC1	none (no result: esBAF inh)
C=CC(=O)Nc1cccc(Oc2nc(Nc3ccc(N4CCN(C)CC4)cc3OC)ncc2Cl)c1	MLL AF4-AF9 inh 63.0 (no result: esBAF inh, MITF act)
CC(C)(C)C(=O)NCc1ccc(C(=O)CSc2nnc3n2CCCCC3)s1	none (no result: MITF act)
CC(C)NC(=O)N(C)C[C@@H]1Oc2c(NC(=O)NC3CCCCC3)cccc2C(=O)N([C@@H](C)CO)C[C@@H]1C	none (no result: SMARCA2 act, MITF act, Wnt act)
C(=C\c1ccc(C2[C@@H]3CN(Cc4cccnc4)C[C@H]2N3)cc1)/c1ccccc1 (stereo partly specified)	MLL AF4-AF9 inh 33 (no result: SMARCA2 act, esBAF inh, MITF act, FGF22 binding, Wnt act)
O=C(CCSCCc1ccccn1)Nc1c(F)cc(F)cc1Br	none (no result: MLL AF4-AF9 inh, FGF22 binding, Wnt act)
CCc1nc2n(n1)C(O)c1cc([N+](=O)[O-])ccc1S2 (stereo unspecified)	Wnt act 42 (no result: esBAF inh, MLL AF4-AF9 inh, MITF act)
COC(=O)C1CCN(C(=O)C2CC(=O)N(c3ccc(C)c(Cl)c3)C2)CC1 (stereo unspecified)	esBAF inh 56
CNC(=O)C[C@H]1CC[C@H]2[C@@H](COc3ccc(NC(=O)c4ccc(F)cc4)cc3C(=O)N2C)O1	none (no result: SMARCA2 act, MITF act, Wnt act)
CCCC(=O)Nc1ccc2c(c1)Cc1ccccc1-2	esBAF inh 58
COC(=O)[C@]12C=CCN1[C@H](c1ccc(Cl)cc1)c1c(c3ccccc3n1S(=O)(=O)c1ccc(C)cc1)C2	none (no result: esBAF inh, MLL AF4-AF9 inh, MITF act, FGF22 binding, Wnt act)
Cc1c(NS(=O)(=O)c2ccc(Cl)c(C(=O)OCC(=O)NCc3ccco3)c2)c(=O)n(-c2ccccc2)n1C	FGF22 binding 44
Clc1ccc(OCCn2cnc3ccccc32)cc1	none (no result: MLL AF4-AF9 inh, FGF22 binding, Wnt act)
O=C1CC(c2ccc(O)cc2)Oc2cc(O)cc(O)c21 (stereo unspecified)	none
O=C(CNC(=O)c1cccs1)N/N=C/c1ccccc1[N+](=O)[O-]	esBAF inh 60
Cc1ccc(OCC(=O)NCc2ccccn2)c(Br)c1	esBAF inh 55 (no result: MLL AF4-AF9 inh, FGF22 binding, Wnt act)
CC(C)CN1CCN(CCCOC(=O)Nc2cccc3ccccc23)CC1C (stereo unspecified)	FGF22 binding 44.2
O=C(COc1ccc(Cl)cc1Cl)N1CCCCCC1	esBAF inh 48 (no result: MLL AF4-AF9 inh, MITF act, FGF22 binding, Wnt act)
CN(CC(=O)Nc1ccc(F)cc1)C(=O)C1Cc2ccccc2CN1S(C)(=O)=O (stereo unspecified)	none
Cc1cc(C(=O)N/N=C/c2ccc(C)o2)c2ccccc2n1	none (no result: esBAF inh, MLL AF4-AF9 inh, FGF22 binding)
O=[N+]([O-])c1cccc(-c2nnn(C34CC5CC(CC(C5)C3)C4)n2)c1	esBAF inh 50 (no result: MLL AF4-AF9 inh, FGF22 binding, Wnt act)
COc1ccc(S(=O)(=O)N(C)C[C@H]2Oc3c(NC(=O)NC4CCCCC4)cccc3C(=O)N([C@H](C)CO)C[C@H]2C)cc1	none (no result: SMARCA2 act, MITF act, Wnt act)
O=C(O)CSc1nnc(C2CC2)n1-c1ccccc1	none (no result: MLL AF4-AF9 inh, FGF22 binding)
C=CCNc1nc(-c2ccc(Cl)cc2)cs1	MITF act 134 (no result: esBAF inh, MLL AF4-AF9 inh, FGF22 binding, Wnt act)
c1ccc2c(COn3nnc4ccccc43)cccc2c1	esBAF inh 55.8 (no result: MLL AF4-AF9 inh, FGF22 binding, Wnt act)
Cc1cc(C(=O)N2CCN(C(c3ccccc3)c3ccccc3)CC2)no1	none (no result: MLL AF4-AF9 inh, FGF22 binding, Wnt act)
N#C/C(=N\Nc1ccc(F)cc1)C(=N)N1CCCCC1	SMARCA2 act 7.8, MITF act 114 (no result: MLL AF4-AF9 inh, FGF22 binding, Wnt act)
COC(=O)c1ccc(OC(=O)CS(=O)c2ccccc2[N+](=O)[O-])cc1 (stereo unspecified)	none (no result: esBAF inh)
CC(=C/c1ccc(C(C)C)cc1)/C=N/NC(=O)c1ccncc1	FGF22 binding 43
C[C@@H]1CN([C@H](C)CO)C(=O)Cc2cc(NC(=O)CCN3CCOCC3)ccc2O[C@H]1CN(C)C(=O)Nc1cccc2ccccc12	none (no result: SMARCA2 act, MITF act, Wnt act)
C[C@H](CO)N1C[C@H](C)[C@@H](CN(C)Cc2ccccn2)Oc2ncc(C#CCN(C)C)cc2C1=O	none (no result: SMARCA2 act, MITF act, Wnt act)
Cc1c(Cl)c(C(F)(F)F)nn1CC(=O)NCc1ccco1	FGF22 binding 43 (no result: esBAF inh)
CCOC(=O)C1(NC(=O)C2(NC(=O)CN3C(=O)c4ccccc4C3=O)CCCC2)CCCC1	Wnt act 47.3
CC(=O)Nc1ccc(NC(=O)/C=C/c2ccc3c(c2)OCO3)cc1	none (no result: esBAF inh)
CC(=O)N(/N=C1/C(=O)Nc2ccccc21)c1ccccc1	esBAF inh 44.5
O=C1CC(N(O)c2ccccc2)C(=O)N1c1ccc(Cl)c(Cl)c1 (stereo unspecified)	none (no result: esBAF inh, MITF act)
CCOC(=O)Nc1ccc(OC)c([N+](=O)[O-])c1	none
O=[N+]([O-])c1ccc(O)c(C=Nc2ccc3c(c2)OCO3)c1	esBAF inh 41, Wnt act 34
O=C(COC(=O)C1CC2CCCC(C1)C2=O)Nc1ccc(F)c(Cl)c1 (stereo unspecified)	none
O=C(Cc1ccccc1)N1CCN=C1SCc1cccc([N+](=O)[O-])c1	FGF22 binding 43.0 (no result: esBAF inh)
CCN(CC)CCNc1ccc(CO)c2sc3ccccc3c(=O)c12	none
O=C1Nc2ccccc2Oc2cc([N+](=O)[O-])ccc21	FGF22 binding 43
Clc1nc(NCCN2CCOCC2)nc(NCc2ccccc2)n1	FGF22 binding 44 (no result: esBAF inh)
O=C(CSCc1nc2c(nnn2Cc2ccc(F)cc2)c(=O)[nH]1)Nc1c(Cl)cc(Cl)cc1Cl	FGF22 binding 43 (no result: esBAF inh)
Cc1c(C(=O)Nc2nc3ccccc3[nH]2)oc2c(Cl)cccc12	esBAF inh 48.8 (no result: FGF22 binding)
CCN(CC)C(=O)CNc1nnnn1-c1ccccc1	none (no result: esBAF inh, MLL AF4-AF9 inh, MITF act, FGF22 binding, Wnt act)
CCN(c1ccccc1)S(=O)(=O)c1ccc(Cl)c(C(=O)OCC(=O)NC(=O)C(C)C)c1	FGF22 binding 43 (no result: esBAF inh)
C[C@H]1CN([C@@H](C)CO)C(=O)Cc2cc(NC(=O)Nc3cccc4ccccc34)ccc2O[C@H]1CN(C)C(=O)Nc1ccccc1	none (no result: SMARCA2 act, MITF act, Wnt act)
Cc1cc(C(=O)COC(=O)C2=COCCO2)c(C)n1-c1cccc(F)c1	esBAF inh 54.7, MITF act 107.3
N#C/C(=C(/O)c1cc2ccccc2o1)c1nc2ccccc2s1	none
Cc1ccc(NC(=O)Nc2cccs2)c(Cl)c1	Wnt act 55 (no result: esBAF inh, MLL AF4-AF9 inh, FGF22 binding)
O=C(c1cc(COc2cccc(C(F)(F)F)c2)on1)N1C[C@H]2CC[C@H]1C2	esBAF inh 58.0
C#CCn1c(=NC(=O)c2cccs2)sc2cccc(OCC)c21	none
C[C@@H]1CN([C@H](C)CO)C(=O)Cc2cc(NC(=O)c3ccncc3)ccc2O[C@H]1CN(C)Cc1ccncc1	none (no result: SMARCA2 act, MITF act, Wnt act)
Clc1ccccc1OCCn1cnc2ccccc21	esBAF inh 51 (no result: MLL AF4-AF9 inh, FGF22 binding, Wnt act)
Oc1ccc(/C=N/N=C/c2ccc(O)cc2)cc1	FGF22 binding 66.5
CC(=O)c1ccc(N/C=C/C(=O)c2ccc(Br)cc2)cc1	esBAF inh 46.0 (no result: MITF act)
c1ccc(-c2cnnc(-c3ccccn3)n2)cc1	MITF act inconclusive, Wnt act inconclusive (no result: MLL AF4-AF9 inh, FGF22 binding)
Cc1ccc(-c2nn(CCC(=O)O)cc2/C=C\C(=O)c2ccc(Br)cc2)cc1	FGF22 binding 15 (no result: esBAF inh)
Cc1nc(C)c(-c2csc(Nc3cccc(O)c3)n2)s1	Wnt act 85 (no result: esBAF inh)
C/C(=N\NC(=O)c1cccc(F)c1)c1cccc(NC(=O)c2ccc(F)cc2)c1	FGF22 binding 43 (no result: esBAF inh)

Bioassay records deposited in PubChem by several laboratories.
